High-throughput results (PubChem BioAssay)
HT1080 IDH1KD tx = kills HT-1080 cells with IDH1 knockdown | HT-1080 IDH1 knockdown viability, ATP luminescence, 48 h | Potency, µM (top dose mostly 46.1 µM), for the others: top-dose activity, negative = toxicity, actives largely listed as cytotoxic | 360,000 compounds, 2% hits | AID 686971;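 note: potency is the fitted concentration of half-maximal effect; 0% = DMSO wells and -100% = cell-free medium wells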
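IDH1KD HT-1080 cells, 750/well, RPMI + 5% FBS; compound pinned after 2 h settling; 48 h, 37 °C; CellTiter-Glo luminescence; % activity normalised to DMSO and no-cell wells; curves fitted, classed by r2 and efficacy.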
HT1080NT lethal = kills 2HG-producing HT-1080-NT fibrosarcoma cells; HT-1080-NT fibrosarcoma viability, CellTiter-Glo ATP luminescence, 48 h; Potency, µM (titrated, usually from 46.1 µM), for the others: top-dose activity, negative = less viability, usual class: cytotoxic; 360,000 compounds, 1.6% hits; AID 686970;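 note: NT is the 2HG producing partner of a matched IDH1 knockdown line; potency is the fitted concentration of half-maximal effect; 0% = DMSO-treated cells and -100% = media-only wells without cells; nearly all actives have a fitted effect of over 55% in size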
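Viability by CellTiter-Glo luminescence after 48 h compound exposure at 37C of HT-1080-NT cells (750/well, RPMI, 5% FBS). % activity scaled between DMSO wells and medium-only wells, then curve-fitted and categorized by curve class.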
IL1B secr inh = blocks inflammasome-driven IL-1 beta release. 360,000 compounds, 4.7% hits. AID 743279. activity change, % at 57.5 µM. THP-1 LPS/ATP IL-1B secretion, AlphaLISA, 16 h; hits give low values; in the data active = activity change below about -50%; inconclusive = mostly about -30% to -49%
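THP-1 cells pretreated 1 hr with compounds (up to 57.5 uM final), then stimulated with LPS (250 ng/mL final) plus ATP (1.25 mM final); secreted IL-1B measured by AlphaLISA after 16 hr, decreased signal indicating inhibition.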
DT40 TDP1 no CPT = qHTS for Inhibitors of human tyrosyl-DNA phosphodiesterase 1 (TDP1): qHTS in cells in absence of CPT | DT40 Tdp1-/- hTDP1 cells, no CPT, ATP luminescence, 48 h | Potency, µM (top dose mostly 46.2 µM), for the others: top-dose activity change, negative = growth inhibition, actives largely listed as inhibitors | 420,000 compounds, 15% hits | AID 686978, 2013; note: potency is the fitted concentration of half-maximal effect; nearly all actives have a fitted effect of over 55% in size
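Cells were dispensed at 400 per well, compounds added by pin tool, plates incubated ≥48 hr at 37 °C, then CellTiter-Glo added for 30 min at room temperature before luminescence reading. Line: DT40 Tdp1-/- complemented with hTDP1; camptothecin omitted.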
DT40 TDP1 CPT = growth inhibition of DT40 Tdp1-/-;hTDP1 cells with camptothecin (screen for TDP1 inhibitors). chicken DT40 Tdp1-/-;hTDP1 cells + 20 nM CPT, ATP luminescence, 48 h. Potency, µM (doses to about 46.2 µM), for the others: top-dose activity change, negative = growth inhibition, actives largely listed as inhibitors. 420,000 compounds, 12% hits; note: potency is the fitted concentration of half-maximal effect; nearly all actives have a fitted effect of over 55% in size
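Chicken DT40 Tdp1-/- cells complemented with human TDP1, 400 cells/well, exposed to compounds plus 20 nM camptothecin for at least 48 h at 37 C; viability read as ATP content by CellTiter-Glo luminescence.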
* hit, by the source's call; i = inactive; ? = inconclusive; . = not tested or not shown; [ ] = remark or other dose. Most compounds without a hit are left out; they make up all but 19% or so of the library. Unless noted, calls come from the whole dose curve; as a rule, active = well fitted curve in the direction sought with a large enough effect; inconclusive = small, poorly fitted or top-dose-only effect, or another doubt; inactive = no such curve, though single readings can be large; an effect the other way counts as inactive or inconclusive. Unless noted, % is set by controls: 0 for no effect and ±100 for the full control effect.

SMILES	HT1080 IDH1KD tx	HT1080NT lethal	IL1B secr inh	DT40 TDP1 no CPT	DT40 TDP1 CPT
CCCCOc1ccc(C(=O)NCC(=O)NC2CCC(C)CC2)cc1 (stereo not drawn)	1%	-7%	-3	-13%	3%
CCCCCCCOC(=O)C[N+](C)(C)CCOC1CC2CCC1(C)C2(C)C (stereo not drawn)	18µM*	8.2µM*	-100*	1.6µM*	1.5µM*
CCCCn1c(N)c(N(CCOC)C(=O)CSc2nnc(-c3ccc(F)cc3)n2N)c(=O)[nH]c1=O	15%	2%	9	2%	0%
COc1ccc(-c2cc(C(F)(F)F)nc(SCC(=O)N(C)Cc3cn(C)nc3C)n2)cc1OC	1%	-1%	-21	12µM*	18µM*
Cc1ccc(-n2ncc3c2CC(C)(C)CC3NC(=O)CCc2cccnc2)cc1 (stereo not drawn)	0%	0%	i	16µM*	23µM*
COc1ccc(C(=O)N2CCc3cc4c(cc3C2C)OCCCO4)cc1 (stereo not drawn)	-6%	-1%	-2	21µM*	21µM*
Cn1ncc2c(Nc3ccc4ccccc4c3)ncnc21	0%	?	-17	?	?
CCOC(=O)C1(Cc2ccccc2)CCN(Cc2cc(=O)c3ccccc3[nH]2)CC1	-3%	1%	31	?	-28%
CC(C)C[C@@H](C(=O)N[C@@H](C(=O)O)c1ccccc1)N1C(=O)N2CCc3c([nH]c4ccccc34)[C@@]2(C)C1=O	0%	1%	30	-14%	2%
Cc1cc(OCCOCCNC(C)C)cc(C)c1Cl	?	?	-28	18µM*	18µM*
CCOC(=O)[C@@H]1[C@H]2COc3ccccc3[C@H]2N2C(=O)N(c3ccc(Br)cc3)C(=O)[C@]12C	-12%	-9%	-1	?	?
CC1CCN(S(=O)(=O)c2ccc3c(c2)c(=O)c(C(=O)NCc2ccco2)cn3C)CC1	-18%	-15%	-11	21µM*	21µM*
COc1ccccc1N1CCN(C(=O)C2c3ccccc3Oc3ccccc32)CC1	1.8µM*	4.1µM*	24	2.9µM*	2.9µM*
COCCNC(=O)c1cn(C)c2ccc(S(=O)(=O)N3CCCCC3)cc2c1=O	?	-7%	6	?	?
COc1ccc(C2=NOC(C(=O)NCc3ccccn3)C2)cc1 (stereo not drawn)	-3%	-3%	19	-29%	-27%
COc1ccc(-c2cc(C(=O)N(C)CC(=O)Nc3ccccc3Br)c3ccccc3n2)cc1OC	-18%	?	-29	18µM*	16µM*
COC(=O)c1ccccc1NC(=O)CSc1c2c(nc3ccc(Cl)cc13)CCCC2	.	.	.	12µM*	?
O=C(NCCc1ccc(Cl)cc1)c1ccc(CS(=O)(=O)Cc2ccc(F)cc2)o1	.	.	.	?	-21%
Cc1ccc(OCc2cc(C(=O)NC3CCc4ccccc43)no2)cn1 (stereo not drawn)	-10%	-21%	37	13µM*	18µM*
CCOc1ccccc1CNCCO	5%	2%	2	9%	-5%
CCn1c(C)nc2cc(C(=O)N/N=C(\C)c3ccccc3O)ccc21	-16%	-3%	0	2.9µM*	3.7µM*
COc1ccc(C(OCC(O)CNCCc2ccc(S(N)(=O)=O)cc2)c2ccc(OC)cc2)cc1 (stereo not drawn)	?	-25%	-68*	?	?
COc1ccc(NC(=O)c2oc3ccc(S(=O)(=O)N4CCCCC4)cc3c2C)cc1Cl	.	.	.	13µM*	9.2µM*
CCc1nc2ccc(C(=O)NCCC(C)C)cn2c1N(CCN(C)C)CC1CC1	-11%	-10%	0	-6%	-9%
COc1cc2c(cc1NC(=O)c1cc(-c3ccncc3)nc3ccccc13)oc1ccccc12	-7%	-8%	3	?	21µM*
SMILES	HT1080 IDH1KD tx	HT1080NT lethal	IL1B secr inh	DT40 TDP1 no CPT	DT40 TDP1 CPT
COc1ccccc1OCCn1cc(C(=O)c2cccs2)c2ccccc21	.	.	.	10µM*	?
COc1cc(C(=O)O)ccc1OCc1ccncc1	5%	1%	2	-1%	-3%
CCCOc1c(OC)cccc1C1CC(=O)Nc2cc(OC)c(OC)c(OC)c21 (stereo not drawn)	-6%	-7%	20	?	?
Oc1ccc(/C=N/Nc2cccc3cccnc23)c(O)c1	-14%[9.24 µM]	?	-77*	?	?
COc1ccc(C2C3=C(CCCC3=O)Nc3c(-c4ccccc4)c(C)nn32)cc1 (stereo not drawn)	?	?	-26	-30%	-23%
CC(C)(C)C(=O)OCOC(=O)C1N2C(=O)CC2S(=O)(=O)C1(C)C (stereo not drawn)	.	.	.	-2%	5%
CCOc1ccc(C(=O)NC(=S)Nc2ccc(N3CCC(C)CC3)cc2)cc1[N+](=O)[O-]	-8%	1%	-7	12µM*	?
CC(Sc1cccc[n+]1[O-])C(=O)Nc1ccc(Oc2ccccc2)cc1 (stereo not drawn)	0%	-13%	30	?	?
O=[N+]([O-])c1ccc(Nc2nc(NCCO)nc(N3CCCC3)n2)cc1	1%	-14%	-25	21µM*	?
COCCCn1c(-c2ccco2)nc2ccccc2c1=O	2%	-3%	5	-29%	-19%
COc1ccc(F)cc1-c1cc(C(=O)NCc2cccc(C(F)(F)F)c2)[nH]n1	?	-27%	0	?	?
COc1cc(O)c(C(CC(=O)N2CCCC(C)C2)c2ccc(N(C)C)cc2)c(OC)c1 (stereo not drawn)	6%	3%	-23	?	?
COc1ccc(CCNC(=O)c2cccnc2Cl)cc1OC	2%	3%	12	-25%	-14%
COc1ccc(C2=NOC(C(=O)NCc3cccs3)C2)cc1 (stereo not drawn)	5.2µM*	?	36	2.9µM*	5.2µM*
COc1cc(CN(C)CCc2ccccn2)cc(OC)c1OC	11%	19%	11	-6%	-1%
CCCCNC(=O)C1(C)CCN1C(=O)c1cc(-c2cccs2)oc1C (stereo not drawn)	23µM*	?	-104*	3.7µM*	1.6µM*
C=CCn1c(SCc2csc(-c3ccc(C)cc3)n2)nnc1-c1ccccc1OC	?	-20%	?	18µM*	12µM*
CCc1ccc(S(=O)(=O)c2nnn3c2nc(Nc2ccc(F)cc2)c2cc(Cl)ccc23)cc1	.	.	.	5.2µM*	3.7µM*
O=C(NC1CCCCC1)c1cccnc1Sc1ccccc1	16%	8%	-16	-14%	-10%
O=C(c1ccccc1)c1cc(Cl)ccc1N1C(=O)C=CC1=O	23µM*	18µM*	-80*	1.2µM*	2.3µM*
COc1cccc(CNc2ncnc3cc(OC)c(OC)cc23)c1	-1%	-15%	-17	?	?
NC(=O)c1ncn([C@@H]2O[C@H](CO)[C@@H](O)[C@H]2O)c1N	.	.	.	-1%	-3%
